# Experimental data: PubChem BioAssay (EPA / NIEHS)
# Inconclusive results are not listed. The source made the active and inactive calls. The calls were made as follows: active = hit-call score of the fitted dose curve at least 0.9, where 1 is the maximum; inconclusive = response in the unintended direction; inactive = score below 0.9.
# Target: Estrogen receptor beta (Homo sapiens) (UniProt Q92731)
# Assay: ATG_hERb_XSP1: Attagene TRANS-FACTORIAL Multi-Species (XSP1) HepG2 Assay for human Estrogen Receptor (ESR2) (AID 2283788)
# How it was run: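 HepG2 cells transiently transfected with GAL4-UAS multiplexed reporter units, 3 nM 6-alpha-fluorotestosterone present; 24 h exposure. Reporter mRNA measured by RT-PCR, fluorescent labelling and capillary electrophoresis; gain of signal fitted against DMSO.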
# Estrogen receptor beta (Homo sapiens), sequence (Q92731 whole entry, looked up): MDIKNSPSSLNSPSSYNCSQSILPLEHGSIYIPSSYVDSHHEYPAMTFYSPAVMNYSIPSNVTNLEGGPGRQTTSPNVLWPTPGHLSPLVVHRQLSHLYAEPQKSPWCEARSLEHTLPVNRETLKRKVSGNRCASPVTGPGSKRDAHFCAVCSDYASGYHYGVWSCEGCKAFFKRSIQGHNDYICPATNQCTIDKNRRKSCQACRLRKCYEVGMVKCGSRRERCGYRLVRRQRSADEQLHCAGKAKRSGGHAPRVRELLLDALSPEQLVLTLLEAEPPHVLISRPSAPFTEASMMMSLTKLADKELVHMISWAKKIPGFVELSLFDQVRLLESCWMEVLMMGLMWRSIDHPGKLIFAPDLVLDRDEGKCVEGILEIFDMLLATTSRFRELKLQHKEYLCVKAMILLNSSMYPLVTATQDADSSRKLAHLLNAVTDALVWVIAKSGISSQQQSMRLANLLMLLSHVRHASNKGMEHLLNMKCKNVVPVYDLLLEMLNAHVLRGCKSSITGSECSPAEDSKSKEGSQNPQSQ
Structure (SMILES),outcome,AC50
CC(=O)S[C@@H]1CC2=CC(=O)CC[C@]2(C)[C@H]2CC[C@@]3(C)[C@@H](CC[C@@]34CCC(=O)O4)[C@H]12,inactive,
Oc1ccc(C(c2ccc(O)cc2)C(Cl)(Cl)Cl)cc1,inactive,
C=CCOC(Cn1ccnc1)c1ccc(Cl)cc1Cl (stereo not given),,7530 nM (active)
CCCCC(CC)COC(=O)c1ccccc1C(=O)O (stereo not given),inactive,
CC(C)CCCCCCc1ccc(O)cc1,,246 nM (active)
O=C(c1ccc(O)cc1O)c1ccc(O)cc1O,,227 nM (active)

# Target: GAL4 Transcription Factor (Internal Marker), GAL4 (gene 855828) (UniProt P04386)
# Sequence (P04386 whole entry, looked up, the tested form may be a part): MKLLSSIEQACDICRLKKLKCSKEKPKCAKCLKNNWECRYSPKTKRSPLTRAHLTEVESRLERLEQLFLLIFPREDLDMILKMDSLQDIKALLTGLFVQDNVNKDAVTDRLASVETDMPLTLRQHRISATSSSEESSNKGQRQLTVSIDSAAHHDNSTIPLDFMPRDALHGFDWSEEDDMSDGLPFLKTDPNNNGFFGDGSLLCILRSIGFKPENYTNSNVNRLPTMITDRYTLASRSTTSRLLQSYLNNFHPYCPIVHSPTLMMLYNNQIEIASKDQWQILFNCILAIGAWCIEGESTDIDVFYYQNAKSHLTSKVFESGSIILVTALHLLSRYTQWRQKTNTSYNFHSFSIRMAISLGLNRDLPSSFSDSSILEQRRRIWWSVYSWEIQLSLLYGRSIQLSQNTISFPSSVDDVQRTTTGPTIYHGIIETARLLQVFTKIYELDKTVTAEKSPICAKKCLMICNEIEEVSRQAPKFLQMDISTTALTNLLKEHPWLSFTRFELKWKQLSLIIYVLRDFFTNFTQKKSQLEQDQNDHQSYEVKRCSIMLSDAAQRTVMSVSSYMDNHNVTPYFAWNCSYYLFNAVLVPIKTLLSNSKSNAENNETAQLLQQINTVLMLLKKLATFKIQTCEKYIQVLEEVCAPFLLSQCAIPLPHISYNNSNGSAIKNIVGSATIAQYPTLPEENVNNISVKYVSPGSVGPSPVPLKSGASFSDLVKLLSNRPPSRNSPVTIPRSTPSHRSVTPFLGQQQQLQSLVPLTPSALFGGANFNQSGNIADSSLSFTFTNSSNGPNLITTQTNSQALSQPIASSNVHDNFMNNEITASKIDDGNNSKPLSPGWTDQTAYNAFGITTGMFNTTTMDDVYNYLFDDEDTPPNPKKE
# Assay: ATG_GAL4_XSP1: Attagene TRANS-FACTORIAL Multi-Species (XSP1) HepG2 Assay for GAL4 Transcription Factor (Internal Marker) (AID 2283789)
# Experimental: ATG_XSP1_multi-species_TRANS is a cell-based, multiplexed assay created by modifying the existing Attagene TRANS-FACTORIAL system to include a panel of nuclear receptors from some or all the following species: human (Homo sapiens), mouse (Mus musculus), frog (Xenopus laevis), zebrafish (Danio rerio), chicken (Gallus gallus), and turtle (Chrysemys picta). The ECOTOX-FACTORIAL format uses HepG2, a human liver cell line, with measurements taken at 24 hours after chemical dosing in a 24-well plate. Xsp1 included 3 nM 6-alpha-fluorotestosterone to partially stimulate the androgen receptor.ATG_GAL4_XSP1 is one of 29 assay components measured or calculated from the ATG_XSP1_multi-species_TRANS assay. It is designed to make measurements of mRNA induction, a form of inducible reporter, as detected with fluorescence intensity signals by Reverse transcription polymerase chain reaction (RT-PCR) and Capillary electrophoresis technology.This assay endpoint, ATG_GAL4_XSP1, was analyzed in the positive analysis fitting direction relative to DMSO as the negative control and baseline of activity. Using a type of inducible reporter, measures of mRNA for gain-of-signal activity can be used to understand the background control at the transcription factor-level as they relate to the gene. Furthermore, this assay endpoint can be referred to as a secondary readout, because this assay has produced multiple assay endpoints where this one serves a background control function. To generalize the intended target to other relatable targets, this assay endpoint is annotated to the background measurement intended target family, where the subfamily is baseline control.
# Human liver HepG2 cells are transiently transfected with multiple reporter transcription units (MRTUs) in 6-well plates using FuGene 6 reagent (Roche; 3 ml FuGene/1 mg DNA). The MRTU constructs are regulated by a cis-regulating element (promoter). […] A major difference between the CIS and TRANS system is that in CIS activities of endogenous TFs are measured, whereas the TRANS assay evaluates changes in activities of exogenous, chimeric NR-Gal4 proteins. […] At the end of 24 hour incubation, total RNA was isolated using TriZol reagent (Invitrogen). The isolated RNA is then reverse-transcribed using oligo(dT) primer and Mo-MLV reverse transcriptase (Invitrogen) with DNAse I (Ambion) treatment for 30 min. […] The fragments were purified using Qiaquick PCR columns (Qiagen), analyzed on an ABI 3130xL genetic analyzer (Applied Biosystems) with peak positions identified by using a set of X-rhodamine (ROX)-labeled MapMarker1000 molecular weight standards (BioVentures). […]
row,Structure (SMILES),outcome
1,CCCCC(CC)CN1C(=O)C2C3C=CC(C3)C2C1=O (stereo not given),inactive
2,CC1(C)C(C=C(Cl)Cl)C1C(=O)OCc1cccc(Oc2ccccc2)c1 (stereo not given),inactive
3,Oc1ccc(C(c2ccc(O)cc2)C(Cl)(Cl)Cl)cc1,inactive
4,CCCCC(CC)COC(=O)c1ccccc1C(=O)O (stereo not given),inactive
